# Compound activity as filed in PubChem.
# Most compounds without a hit are left out; they make up all but 4.2% or so of the library.
# NALP3 yeast inh = NALP3 inflammasome inhibitors in reconstituted yeast, primary screen, luminescence, uHTS | Yeast reconstituted NLRP3/ASC/caspase-1, beta-gal luminescence, 24 h | inhibition, % at 10 µM | 0.39% of 330,000 active | AID 2825, 2010;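 active = inhibition of 50% or more; inactive = inhibition below 50%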
# tim23-1 inh = growth inhibitors of tim23-1 mutant yeast, primary screen, luminescence, uHTS; 1.3% of 330,000 active; S. cerevisiae tim23-1 growth, BacTiter-Glo luminescence, 24 h; AID 463212, 2010; inhibition, % at 20 µM;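 active = growth inhibition of the mutant yeast at or above 50%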;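 note: temperature-sensitive mutant grown at 25 °C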
# TIM10 inh = growth inhibitors of isogenic TIM10 control yeast, primary screen, counter-screen for tim10-1 yeast inhibitor project, luminescence, uHTS; inhibition, % at 10 µM; 1.4% of 330,000 active; S. cerevisiae TIM10 strain growth, BacTiter-Glo luminescence, 24 h;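 active = inhibition of 40% or more at the single tested concentration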;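 note: wild-type TIM10 isogenic control strain grown at permissive 25 °C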
# NALP1 yeast inh = NALP1 inflammasome inhibitors in reconstituted yeast, colorimetric, S. cerevisiae, triplicate retest; S. cerevisiae NALP1/ASC/caspase-1 growth, X-gal OD620, 72 h; 0.61% of 280,000 active; inhibition, % at 10 µM; AID 2071, 2009; in the data active = inhibition mostly above about 24%, no sharp cut-off; inactive = mostly below about 32%
# tim10-1 inh = growth inhibitors of tim10-1 mutant yeast, primary screen, luminescence, uHTS; S. cerevisiae tim10-1 ts strain growth, BacTiter-Glo, 24 h; 2.2% of 330,000 active; inhibition, % at 20 µM; AID 463190, 2010;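 active = inhibition of at least 40%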;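 note: mutant grown at 25 °C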
# PfHsp90 set2 = growth inhibition of PfHsp90-expressing yeast, primary screen, antimalarial PfHsp90 inhibitor project, S. cerevisiae, BacTiter-Glo luminescence, single point, set 2; BacTiter-Glo ATP, 48 h; yeast lacking PDR1 and PDR3 efflux regulators; inhibition, % at 9.4 µM; 0.32% of 310,000 active; AID 504621, 2011;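 active = every replicate shows inhibition above about 80%, whatever the replicate mean, limit read from the data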
# tim10 confirm = growth inhibitors of wild-type TIM10 yeast, confirmation, counter-screen for tim10-1 synthetic lethality project, single concentration, luminescence, S. cerevisiae | shares compounds with TIM10 inh | S. cerevisiae tim10 strain growth, BacTiter-Glo luminescence, 24 h | inhibition, % at 10 µM | 63% of 4,600 active | AID 463215, 2010;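 active = inhibition of yeast growth at or above a set limit in either of two replicates at 10 µM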; note: this counterscreen used the strain with wild-type TIM10
# Numbers stand for hits; 0 = inactive; - = no result given.
SMILES,NALP3 yeast inh,tim23-1 inh,TIM10 inh,NALP1 yeast inh,tim10-1 inh,PfHsp90 set2,tim10 confirm
CC(C)Cn1c(SCC(N)=O)nnc1-c1cccc(S(=O)(=O)N2CCOCC2)c1,0,0,58.0,-,0,0,0
Cc1cc(Br)ccc1NC(=O)CN(C)C(=O)CN1C(=O)NC(C)(C2CC2)C1=O (stereo not given),0,0,0,-,0,0,-
Oc1ccccc1-c1nc2c3ccccc3c3ccccc3c2[nH]1,-,-,-,0,-,0,-
Cc1cc2cc(C#N)c(N3CCN(S(C)(=O)=O)CC3)nc2cc1C,0,0,0,0,0,0,-
CNC(=S)N/N=C(\C)c1ccc2c(c1)OCCO2,0,0,0,0,0,0,-
CC(C)(C)S(=O)N1Cc2cc(CO)ccc2[C@@H]1CCO (stereo not given in full),-,-,-,-,-,0,-
S=C(NCc1ccccc1)N1CCN(c2cccc(Cl)c2)CC1,0,0,46,0,0,0,0
CC(=O)Nc1ccc(NC(=O)C(C)OC(=O)C2CCCCC2)cc1 (stereo not given),0,0,0,-,0,0,-
CCOc1ccc(Br)cc1S(=O)(=O)NCCN1CCCC1,0,0,0,0,0,0,-
CCN(CC(=O)NCc1cccs1)C(=O)c1ccc(NS(=O)(=O)c2cccc([N+](=O)[O-])c2)cc1,0,0,0,-,0,-,-
CN(C)c1ccc(S(=O)(=O)NCC(=O)NCCC2=CCCCC2)cc1[N+](=O)[O-],0,0,0,-,0,0,-
Nc1cc(=O)[nH]c(SCC(=O)c2ccc(F)cc2)n1,0,0,0,0,0,0,-
CCCCCn1c(CCNC(=O)c2cccs2)nc2ccccc21,0,0,41.2,0,0,0,0
CCCCN(S(=O)(=O)c1ccccc1)S(=O)(=O)c1ccccc1,0,0,0,0,0,0,-
CCNC(=S)NN=C1c2ccccc2-c2ccccc21,0,0,44.1,0,0,0,0
N#C/C(=C\c1ccc(C(=O)O)cc1)S(=O)(=O)c1cc(Br)ccc1Br,0,0,42.5,0,0,-,0
COc1ccc(N2C(=O)CSC2c2ccc3c(c2)OCO3)c(OC)c1 (stereo not given),0,0,41.0,0,0,0,0
CCCCn1c(=O)[nH]c(=O)c2c1nc(CN(C)Cc1cccc(OC)c1OC)n2CCC,-,-,-,0,-,0,-
COc1ccc(-c2cc3c(nn2)-c2ccccc2C3=O)cc1,0,0,41.7,0,0,0,45.0
O=C(O)c1cccc(-n2sc3ccccc3c2=O)c1,0,0,0,-,0,0,-
Cc1ccccc1NS(=O)(=O)c1ccc(NC(=O)CSCc2ccc(Br)cc2)cc1,0,0,41.2,0,0,0,0
CN(C1CCCCC1)S(=O)(=O)c1ccc(NC(=S)NC(=O)c2cccs2)cc1,0,0,51.3,0,0,0,36.2
C/C(=N\OCC(=O)N/N=C/c1ccc(C)cc1O)c1cccs1,0,0,52.7,0,0,0,0
O=C1c2ccccc2C(=O)c2c1ccc1c(=O)n(-c3ccccc3)[nH]c21,0,0,0,0,0,0,-
O=C1NC2(C=Cc3c(ccc4ccccc34)O2)Oc2ccccc21 (stereo not given),0,0,41,0,0,0,0
Cc1ccc(-c2nc3cc(NS(=O)(=O)c4ccc(C)cc4)ccc3o2)cc1,0,0,45,0,0,0,37
CC(C)(C)C1CCC(CN2C(Nc3ccccc3)=NC[C@@H]2Cc2ccccc2)CC1 (stereo not given in full),0,0,48.9,-,0,0,52.9
